The text below walks through data of PubChem BioAssay (NCI).

Assay [1] in a line: NCI Yeast Anticancer Drug Screen. Data for the rad50 strain (AID 155).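 Further: 0% = growth of vehicle-only cultures of the same strain.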 The settings on record: S. cerevisiae rad50 strain growth inhibition; at 50.0 µM; active compounds read high. The method, boiled down: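 Cells are treated with compound, grown, and their growth is then scored against vehicle-only cultures of the same repair-deficient yeast strain.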
The nature of assay [2]: NCI Yeast Anticancer Drug Screen. Data for the mec2-1 strain (AID 157). The conditions noted are these: S. cerevisiae mec2-1 strain, at 50.0 µM, active compounds read high. The method, boiled down:
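Compounds were applied to mec2-1 yeast cells. Their growth was then compared with that of vehicle-treated cultures to give growth inhibition.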

A short description of assay [3]: NCI Yeast Anticancer Drug Screen. Data for the sgs1 mgt1 strain (AID 161).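 Further: 0% = growth of cultures given vehicle only.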 The settings on record: S. cerevisiae sgs1 mgt1 strain, at 50.0 µM, active compounds read high. The method, boiled down:
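Yeast cells carrying a defined DNA-repair defect were exposed to test compounds. Growth inhibition was measured relative to vehicle-treated controls.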

The nature of assay [4]: NCI Yeast Anticancer Drug Screen. Data for the cln2 rad14 strain (AID 165).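 Further: 0% = growth equal to vehicle treated cultures.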 The settings on record: S. cerevisiae cln2 rad14 strain, at 50.0 µM, active compounds read high. The method, boiled down:
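Strain: cln2 rad14 yeast, altered in cell cycle control and DNA damage repair. Read-out: growth inhibition vs vehicle.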

Assay [5] is described as follows: NCI Yeast Anticancer Drug Screen. Data for the bub3 strain (AID 167). The conditions noted are these: S. cerevisiae bub3 mutant strain, at 50.0 µM, active compounds read high. In outline:
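Part of a panel of yeast mutants defective in DNA damage repair or cell cycle regulation. Each strain is grown with compound, and inhibition is calculated relative to solvent-treated cultures.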

Assay [6] can be described thus: NCI Yeast Anticancer Drug Screen. Data for the mlh1 rad18 strain (AID 175). The conditions noted are these: S. cerevisiae mlh1 rad18 strain growth inhibition; at 50.0 µM; active compounds read high. In outline:
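A repair-deficient yeast strain is exposed to test compound, and growth is scored relative to vehicle-treated controls.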

The panel holds about 79,000 compounds, 15% with a hit somewhere; the sample as a whole holds those more often. Values without a mark were called inactive. Calls of active or inactive are those of the source. No stated cut-off is given here; in the data, active means growth inhibition above about 70%; inactive means the rest.

Turning to `CC(=O)n1nnc(CC#N)c1-c1ccccc1`, the growth inhibition in assay [1] was 20.4%; in assay [2], 7.5%; in assay [3] it was 2.65%; in assay [4], 5.1%; in assay [5], -23.2%; in assay [6] it was -15.3%.
Turning to `COc1ccc(/C=C2/SC(=Nc3ccccc3)N(NC(=O)Cc3ccccc3)C2=O)cc1`, the growth inhibition in assay [1] was -22.7%; in assay [2], -14.2%; in assay [3], 13.7%; in assay [4] it was -16.6%; in assay [5] it was -26.6%; in assay [6] it was -22.2%.
For the molecule `O=C1OC(=O)c2c(Cl)c(Cl)c(Cl)c(Cl)c21`, the growth inhibition in assay [1] was 8.55%; in assay [2], -0.15%; in assay [3], 23.9%; in assay [4], -34.9%; in assay [5], -6.25%; in assay [6], 2.5%.
As for `C=CCCCCCCCCC(=O)NC(C)C(C)(C)C` (centres undefined), the growth inhibition in assay [1] is 29.9%; in assay [2], 19.8%; in assay [3] it was 14.7%; in assay [4], 39%; in assay [5] it was 27.3%; in assay [6], 25.5%.
Consider `C=[N+](CNC(=O)CNC(=O)C(Cc1ccc([N+](=O)[O-])cc1)NC(=O)OC(C)(C)C)C(=O)CNC(=O)C(Cc1ccc([N+](=O)[O-])cc1)NC(=O)OC(C)(C)C` (centres undefined), for which the growth inhibition is -23.1% in assay [1]; -28% in assay [2]; -29.4% in assay [3]; 3.3% in assay [4]; -12.2% in assay [5]; -18.8% in assay [6].
As to `COc1cccc(CCO)c1OC`, the growth inhibition in assay [1] is 1.3%; in assay [2], -13.2%; in assay [3] it was 10.9%; in assay [4], -10.4%; in assay [5], 5.2%; in assay [6], 10.9%.
`COc1ccc(C2C3=C(CCCC3=O)OC3=C2C(=O)CCC3)cc1`: the growth inhibition is -6.85% in assay [1]; 1.4% in assay [2]; -16.2% in assay [3]; -17.2% in assay [4]; 9.65% in assay [5]; 12.7% in assay [6].
Regarding `CCOc1c(OC)cc(-c2nc3n(n2)C(=O)C(CC)S3)cc1OC` (centres undefined), the growth inhibition in assay [1] was -15.6%; in assay [2] it was -17.4%; in assay [3], -41.3%; in assay [4], -4.85%; in assay [5], -3.65%; in assay [6], -4.2%.
As to `O=C(Cc1ccccc1)NN1C(=O)/C(=C\c2ccc([N+](=O)[O-])cc2)SC1=Nc1ccccc1`, the growth inhibition is -2.8% in assay [1]; -8.85% in assay [2]; 52.1% in assay [3]; 15.2% in assay [4]; -18.9% in assay [5]; 28.5% in assay [6].
Take `COc1ccc(/C(Cl)=C(\C=O)c2ccc(OC)c(OC)c2)cc1OC`: the growth inhibition is 21.9% in assay [1]; 4.5% in assay [2]; -0.3% in assay [3]; -17.1% in assay [4]; -3% in assay [5]; -13.1% in assay [6].
In the case of `CCC(O)CNCc1c2ccccc2cc2ccccc12` (centres undefined), the growth inhibition in assay [1] was 20.1%; in assay [2] it was 14.7%; in assay [3], 22.1%; in assay [4], 12.6%; in assay [5] it was 1.95%; in assay [6], 10.8%.
For the molecule `CCCCCCCCCCCCCCCCCC1(c2ccccc2)NC(=O)NC1=O` (centres undefined), the growth inhibition in assay [1] is 9.5%; in assay [2], 10.3%; in assay [3], 30.5%; in assay [4] it was 12.9%; in assay [5] it was 5.8%; in assay [6], -13.1%.
Regarding `Cc1ccc(NC(=O)Nc2ccccc2Cl)cc1Cl`, the growth inhibition in assay [1] is 12.6%; in assay [2] it was 17.5%; in assay [3], 6.1%; in assay [4], -20.4%; in assay [5], 4.75%; in assay [6], -4.55%.
Take `CC(=O)c1c(-c2nc(=S)[nH]c(C)c2C(C)=O)nc(=S)[nH]c1C`: the growth inhibition in assay [1] is 15.1%; in assay [2], 9.95%; in assay [3] it was 6.3%; in assay [4] it was 0.45%; in assay [5], -1.45%; in assay [6], 16.8%.
`CC1(C)C=C(C(Br)c2ccc(Cl)cc2)C(=O)c2ccccc21` (centres undefined): the growth inhibition in assay [1] is 96.8% (active); in assay [2], 97.4% (active); in assay [3], 98.2% (active); in assay [4], 94.7% (active); in assay [5] it was 88.2% (active); in assay [6] it was 98.2% (active).
Regarding `CC(C)C1NC(=O)c2ccccc2S1` (centres undefined), the growth inhibition in assay [1] is 27.8%; in assay [2], -15.9%; in assay [3], -3.55%; in assay [4] it was 26.1%; in assay [5], 10.7%; in assay [6], 44%.
Take `Cc1ccc(C)c(NC(=O)CC/C(=N\NC(=O)c2c(O)ccc3ccccc23)C(C)C(=O)c2ccc(O)cc2)c1` (centres undefined): the growth inhibition in assay [1] was 10.2%; in assay [2] it was 36.5%; in assay [3], -5.55%; in assay [4] it was 12.6%; in assay [5] it was 16.1%; in assay [6] it was 20.8%.
On to `CCOC(=O)[C@H]1C(CC)=NOC1C` (some centres undefined), for which the growth inhibition is 9.95% in assay [1]; 13.2% in assay [2]; 2.9% in assay [3]; -27.5% in assay [4]; 4.25% in assay [5]; 2.4% in assay [6].
On to `NNC(=S)N/N=C(/C(=O)Nc1cc(Cl)ccc1Cl)C1C(=O)Nc2ccccc2S1=O` (centres undefined), for which the growth inhibition in assay [1] is -21.8%; in assay [2], -32.6%; in assay [3] it was -5.1%; in assay [4], -28.6%; in assay [5], -6.6%; in assay [6] it was -0.35%.
